Glyco luc inh = N-linked glycosylation inhibition. D54 ERlucT glycosylation luciferase reporter, 24 h; percent of 100 nM tunicamycin response. reporter increase, % at 12.5 µM. 360,000 compounds, 0.23% hits. AID 588692;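 active = mean luciferase reporter signal, scaled so untreated is 0 and the glycosylation-blocking control 100, at or above a set limit in every replicate; inconclusive = mean reaches the limit but not every replicate does; inactive = mean below the limit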;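 note: luciferase carries N-glycosylation sites so blocking glycosylation raises the light; 0% = median of neutral control wells and 100% = median of 100 nM tunicamycin wells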
ABCB6 inh 2 = inhibitors of human ABC transporter ABCB6. Q9NP58. K562-ABCB6 porphyrin accumulation, flow cytometry, 1 h; stronger effect = lower value. fluorescence ratio to DMSO, % at 10 µM. 360,000 compounds, 0.19% hits. AID 602162;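 active = fluorescence ratio to DMSO below 75%, the collection mean minus 3 SD; inconclusive = too few cells collected in the well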;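 note: signal is porphyrin accumulated inside mitochondria; 100% equals median channel fluorescence of DMSO control wells; lower ratio means ABCB6 inhibition with less porphyrin fluorescence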
Myeloid diff MLP = promotes myeloid progenitor differentiation; calls only at 10 µM; ER-HoxA9 myeloid progenitors, lysozyme-GFP differentiation, flow cytometry; AID 624256; 360,000 compounds, 1% hits;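 active = normalized GFP-positive differentiation at or above the plate's own cutoff, the solvent-only control mean plus 3 SD; inconclusive = no clear call, values can overlap the other calls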;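 note: cells exposed to compound for four days before flow analysis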
RAD54 inh = inhibitors of human RAD54 branch migration. RAD54 Holliday junction branch migration, FAM/BHQ fluorescence. inhibition, % at 10.4 µM. 360,000 compounds, 0.14% hits. AID 602329;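 active = mean normalized replicate activity at least 40 and at least half of replicates scoring 40 or more; inconclusive = only one of the two criteria met; inactive = mean below 40 and under half of replicates reaching 40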;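 note: 0% = median of neutral control wells and 100% = median of positive control wells; inhibitors cause a drop in the FAM fluorescence signal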
Target sequence (Q92698 whole entry, looked up): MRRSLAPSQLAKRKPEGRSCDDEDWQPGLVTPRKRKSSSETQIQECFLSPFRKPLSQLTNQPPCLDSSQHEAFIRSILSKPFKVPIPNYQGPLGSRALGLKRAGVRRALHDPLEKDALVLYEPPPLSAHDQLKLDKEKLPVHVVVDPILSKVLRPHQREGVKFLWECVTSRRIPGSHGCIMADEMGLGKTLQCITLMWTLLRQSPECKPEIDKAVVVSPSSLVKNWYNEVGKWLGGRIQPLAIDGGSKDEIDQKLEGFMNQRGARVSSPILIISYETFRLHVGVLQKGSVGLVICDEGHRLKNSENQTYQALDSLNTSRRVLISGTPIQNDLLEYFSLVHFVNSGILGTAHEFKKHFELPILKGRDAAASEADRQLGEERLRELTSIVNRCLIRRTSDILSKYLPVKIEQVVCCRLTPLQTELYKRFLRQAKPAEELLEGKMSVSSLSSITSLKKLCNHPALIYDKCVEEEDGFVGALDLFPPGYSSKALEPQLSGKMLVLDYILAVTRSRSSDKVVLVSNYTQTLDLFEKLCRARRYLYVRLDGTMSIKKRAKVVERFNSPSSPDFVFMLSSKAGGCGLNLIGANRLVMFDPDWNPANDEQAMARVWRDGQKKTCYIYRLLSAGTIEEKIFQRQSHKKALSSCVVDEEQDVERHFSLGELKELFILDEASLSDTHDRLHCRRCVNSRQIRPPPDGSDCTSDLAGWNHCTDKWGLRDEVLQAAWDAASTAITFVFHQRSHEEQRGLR
Vif imaging = blocks HIV Vif function; HEK293T cells, Vif self-association by quenched fluorescence, imaging, 24 h; 340,000 compounds, 0.35% hits; inhibition, % at 7.49 µM; in the data active = inhibition above about 50%, passing the limit was not always enough; inconclusive = no clear call, values can overlap the other calls; inactive = below about 31%
Myeloid diff CP1 = myeloid differentiation induction | shares compounds with Myeloid diff MLP | ER-HoxA9 myeloid progenitors, GFP/Mac1 double-positive flow | calls only | 2,300 compounds, 2% hits | AID 651706;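 active = share of green or green-and-red cells above 9 and 9% in run 1 or 4 and 3% in run 2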
GFP autofluor = counter-screen for myeloid differentiation promoters: compound fluorescence. shares compounds with Myeloid diff MLP. ER-HoxA9 myeloid progenitors, no estrogen, GFP autofluorescence flow cytometry; vehicle wells 0%, positive control 100%. fluorescence response, % (test concentration not listed). 2,300 compounds, 7.4% hits. AID 651707;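 active = over 5% cells positive for green fluorescent reporter, or over 2% positive for both it and APC stain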;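 note: range taken on the double positive population between DMSO and positive control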
Numbers without * were called inactive; i = inactive; u = inconclusive; x = not tested or not shown; + = active, no number. Hits are enriched below; roughly 1.6% of the tested compounds scored in any of these assays.

SMILES | Glyco luc inh | ABCB6 inh 2 | Myeloid diff MLP | RAD54 inh | Vif imaging | Myeloid diff CP1 | GFP autofluor
O=C(C[C@H]1C=C[C@H](NC(=O)Nc2cccc(F)c2)[C@@H](CO)O1)NCC1CC1 | x | x | x | 4.5 | x | x | x
Cc1ccc(-c2nc(C=Nc3ccc(O)cc3)c(O)o2)cc1 | 15.0 | 99.0 | i | x | -23.2 | i | 0.0
O=C(NC(=S)Nc1cccc(NC(=S)NC(=O)c2ccccc2)c1)c1ccccc1 | -3.8 | 108.0 | + | -0.3 | -0.7 | i | 0.9
O=C(N[C@H]1CC[C@@H](CCNS(=O)(=O)c2ccc(Cl)cc2)O[C@@H]1CO)c1cccc(F)c1 | x | x | x | -1.2 | x | x | x
CCN1[C@@H]2c3ccc(C4=CCCCC4)c(=O)n3C[C@H]1[C@H](CO)[C@H]2C(=O)N1CCCCC1 | x | x | x | 5.9 | x | x | x
CCOC(=O)C1=C(O)/C(=C/c2ccc(OCC(=O)O)c(OC)c2)SC1=Nc1ccc(OCC)cc1 | 1.1 | 99.0 | i | x | 6.0 | x | x
CC1=C(C(=O)OC(C)C)C(c2cccs2)N2C(=O)CCSC2=N1 (stereo unspecified) | -1.7 | 97.0 | i | -1.7 | -6.3 | i | 0.2
COc1ccc2c(c1)NC(=O)CC(c1ccccc1)=N2 | 1.2 | 103.0 | i | -13.2 | -2.1 | i | 0.0
CCOC(=O)C1=C(O)/C(=C/c2cc(OC)c(O)c(OC)c2)SC1=Nc1ccc(OC)cc1 | -1.7 | 120.0 | i | x | 7.0 | i | 22.6*
COc1ccc(CC(N)c2csc(NC(=O)c3cc(C(C)(C)C)nn3Cc3ccccc3)n2)cc1 (stereo unspecified) | -17.9 | 95.0 | + | 1.7 | 4.9 | i | 0.0
CCOc1ccccc1C1CC(c2cccs2)=NN1S(C)(=O)=O (stereo unspecified) | -1.0 | 679.0 | + | x | -3.0 | i | 91.8*
CCC(C)(C)NC(=O)C(c1ccc(C)o1)N(C(=O)c1csnn1)c1cccc(F)c1 (stereo unspecified) | 0.7 | 100.0 | i | -13.1 | -3.0 | i | 0.0
Cc1cc(N2CCCCC2)nc(N)n1 | 2.5 | 105.0 | + | 8.2 | 13.6 | i | 0.0
CN1CCS/C1=C/C=C1/SC(=S)N(Cc2ccccc2)C1=O | 1.7 | 113.0 | + | x | 51.6* | i | 22.7*
COc1ccc(NC(=O)Nc2ccc3c(c2)CC(=O)N([C@@H](C)CO)C[C@@H](C)[C@H](CN(C)C(=O)Nc2ccccc2)O3)cc1 | x | x | x | -5.4 | x | x | x
Cc1noc(C)c1S(=O)(=O)Nc1cccc2c1O[C@H](CN(C)Cc1ccncc1)[C@H](C)CN([C@H](C)CO)C2=O | x | x | x | -4.5 | x | x | x
CC(C)NC(=O)N1[C@H](CO)[C@@H]2c3ccccc3N(C(=O)C3CCC3)C[C@@H]21 | x | x | x | 2.4 | x | x | x
CCOC(=O)Cn1c2c(c(=N)c3ccccc31)CCC2 | 1.8 | 103.0 | + | -12.7 | -0.8 | i | 0.0
CCCCSc1nnc(CCCCCNC(=O)OC(C)(C)C)o1 | -1.8 | 80.0 | + | -9.7 | 1.4 | i | 0.6
C[C@@H]1CCCCO[C@@H](CN(C)Cc2ccc3c(c2)OCO3)[C@H](C)CN([C@@H](C)CO)C(=O)c2cc(NC(=O)NC3CCCCC3)ccc2O1 | x | x | x | 4.0 | x | x | x
O=C(NCC1CCCCC1)[C@H]1[C@H](CO)[C@H]2Cn3c(cccc3=O)[C@H]2N1Cc1ccccn1 | x | x | x | 5.8 | x | x | x
CSc1nnc(NC(=O)c2nc(S(=O)(=O)Cc3ccccc3)ncc2Cl)s1 | -11.1 | 104.0 | i | -0.5 | -9.2 | x | x
Cc1ccc(C)c(NC(=O)C2(C)CCN2C(C)C)c1 (stereo unspecified) | 1.1 | 101.0 | i | 2.8 | 16.3 | x | x
COc1cccc(-c2ccc3c(c2)[C@@H]2[C@@H](CCN2S(=O)(=O)c2ccccc2OC)[C@H](CO)N3C)c1 | x | x | x | 6.1 | x | x | x
CCCCN(C(=O)c1ccc([N+](=O)[O-])o1)c1c(N)n(CCCC)c(=O)[nH]c1=O | 1.2 | 105.0 | + | x | -1.7 | i | 1.5
COc1ccc(Nc2cc(C)nc3ccccc23)cc1 | -0.5 | 93.0 | i | 35.1 | -2.0 | x | x
COc1ccc(S(=O)(=O)N(C)C[C@H]2OCCCC[C@@H](C)Oc3ccc(NS(C)(=O)=O)cc3C(=O)N([C@H](C)CO)C[C@H]2C)cc1 | x | x | x | 3.1 | x | x | x
